Results: PubChem BioAssay AID463173 (ICCB-Longwood Screening Facility, Harvard Medical School, 2010)
Out of some 52,000 compounds screened, about 4,300 (8.3%) were called active. No stated cut-off is given here; in the data, active means survival mostly below about 52% (no sharp cut-off); inactive means mostly above about 56%. The full list was thinned out, with actives kept by preference.

Each compound was assayed on DeltatarO mutant (assay: S. aureus survival, RN4220 and DeltatarO strains – OD600, teichoic acid synthesis inhibitors, primary screen (AID 463173)). Settings: S. aureus RN4220 wild type/DeltatarO growth, OD600, 18 h, active compounds read low, screened at 18.75 µg/mL (by protocol).
`S=C(NC12CC3CC(CC(C3)C1)C2)N1CCOCC1` was tested, and the survival was 98% (inactive).
For `CCCCNC(=O)C1(NC(=O)Nc2ccccc2)CCCCC1`, the survival was 74% (inactive).
`CCOc1ccc(NC(=O)C2CCC(N3C(=O)C4CC=CCC4C3=O)CC2)cc1` (stereo not given) was tested, and the survival was 77% (inactive).
For `O=C(c1ccccc1)C(Nc1ccccn1)c1ccccc1` (stereo not given), the survival was 99% (inactive).
In the case of `O=C(C1CCN(c2nc3ccccc3[nH]2)CC1)N1CCN(c2cccc(Cl)c2)CC1`, the survival is reported as 8% (active).
For `Nc1nc(CC(=O)NN=C2CCCCCC2)cs1`, the survival was 65% (inactive).
`CCc1ccc(C(=O)c2cn(CC(=O)Nc3ccc(OC)cc3)c3cc4c(cc3c2=O)OCO4)cc1` was tested, and the survival was 81% (inactive).
In the case of `CCCc1nc2ccccc2n1CC(O)COc1ccccc1` (stereo not given), the survival is reported as 69% (inactive).
In the case of `Cc1cc(C)cc(-n2nnc(-c3nsc(NC(=O)c4ccccc4Cl)n3)c2C)c1`, the survival is reported as 64% (inactive).
With `CCCN1CCN(CCCNC(=O)c2cc3c(=O)[nH]c4ccccc4c3s2)CC1` the survival was 79% (inactive).
`CCOC(=O)Cn1c(-c2cccs2)cc2cc(Cl)ccc21` was tested, and the survival was 59% (inactive).
In the case of `CCOc1ccc(C(=O)NCCc2sc(-c3ccc(F)cc3)nc2C)cc1`, the survival is reported as 90% (inactive).
For `O=C(CSCc1nc2cccnc2n1C1CCCCC1)NCc1cccc(Br)c1`, the survival was 105% (inactive).
`O=C(NC1CSCC1=O)c1ccccc1` (stereo not given) was tested, and the survival was 69% (inactive).
With `Oc1ccc(NCc2ccccc2OCc2ccccc2F)cc1` the survival was 60% (inactive).
`COc1ccccc1NC(=O)CSc1oc(-c2cccs2)nc1S(=O)(=O)c1ccc(Br)cc1` was tested, and the survival was 68% (inactive).
In the case of `COc1ccc(NC(=O)c2cc(-c3ccccc3F)no2)cc1`, the survival is reported as 78% (inactive).
`CCN(Cc1ccccc1)S(=O)(=O)c1ccc(F)c(C(=O)Nc2cc(C(F)(F)F)ccc2Cl)c1` was tested, and the survival was 17% (active).
For `COc1ccc(-c2nnn3c2nc(N2CCCC(C)C2)c2ccccc23)cc1` (stereo not given), the survival was -3% (active).
`COc1cccc(C(=O)Nc2ccc(Cl)c(-c3nc4ccccc4[nH]3)c2)c1` was tested, and the survival was 68% (inactive).
`CCCCCC(=O)Nc1ccc(NC(=O)c2cc3ccccc3o2)c(OC)c1` was tested, and the survival was 68% (inactive).
In the case of `COc1ccc2c(c1)c1c(c(=O)n(CCc3ccccc3)c(=O)n1Cc1ccccc1)n2C`, the survival is reported as 90% (inactive).
For `CCNc1nc2c(c(=O)[nH]c(=O)n2C)n1CC(O)COc1ccc(Cl)cc1Cl` (stereo not given), the survival was 180% (inactive).
`COc1ccc(NC(=O)C2=C(C)Nc3ncnn3C2c2ccc(O)cc2)cc1` (stereo not given) was tested, and the survival was 101% (inactive).
In the case of `CCc1cccc(NC(=O)Cn2c(=O)n(-c3ccccc3C)c(=O)c3c2c2cc(C)ccc2n3C)c1`, the survival is reported as 85% (inactive).
In the case of `CC(=O)NCCNC(=O)CCCc1nnc2n(C)c(=O)c3sccc3n12`, the survival is reported as 93% (inactive).
In the case of `Cc1ccc2c(c1)c1c3n2CCN(C(=O)c2cccc(C(F)(F)F)c2)C3CCC1` (stereo not given), the survival is reported as 14% (active).
For `CCOC(=O)C1=C(CS(=O)(=O)c2ccc(F)cc2)NC(=O)NC1c1ccc(OCC)c(OC)c1` (stereo not given), the survival was 119% (inactive).
For `Cc1nn2c(=O)cc(COC(=O)c3ccc(NC(=O)COc4ccc(C)c(C)c4)cc3)nc2s1`, the survival was 116% (inactive).
For `CCNc1nc(NCC)nc(N(n2cnnc2)S(=O)(=O)c2ccc(C)cc2)n1`, the survival was 1% (active).
In the case of `Cc1ccc(O)c(-c2n[nH]c3c2C(c2ccccc2F)N(Cc2ccco2)C3=O)c1` (stereo not given), the survival is reported as 8% (active).
In the case of `COc1cc(OC)c(NC(=O)COc2ccccc2-c2nnc(-c3ccccc3)o2)cc1Cl`, the survival is reported as 95% (inactive).
For `COC(=O)c1ccccc1NC(=O)c1cc(=O)c2ccc(C)c(C)c2o1`, the survival was 72% (inactive).
With `COc1ccc(N(C)C(=O)Cn2cc(S(=O)(=O)N3CCN(c4ccccc4F)CC3)c3ccccc3c2=O)c(OC)c1` the survival was 97% (inactive).
`CCn1c(C(=O)Nc2ccc(C)cc2C)cc2sc(Cl)cc21` was tested, and the survival was 58% (inactive).
In the case of `O=C(c1cccc(Cl)c1)N(Cc1ccco1)Cc1ccccc1Cl`, the survival is reported as 32% (active).
With `Cc1c(Cl)cccc1NC(=O)c1ccc(C(=O)Nc2cccc(Cl)c2C)cc1` the survival was 81% (inactive).
`CC(=O)c1ccc(NC(=O)CSc2ccc3nc(-c4ccccc4)cn3n2)cc1` was tested, and the survival was 89% (inactive).
With `Cn1c(-n2cccc2)c(-c2c(-c3ccc(F)cc3)[nH]c3c2c(=O)[nH]c(=O)n3C)c(=O)[nH]c1=O` the survival was 55% (inactive).
With `CCOC(=O)c1cc(S(=O)(=O)Nc2cc(C)c(Cl)cc2OC)[nH]n1` the survival was 77% (inactive).
For `O=C(NC1CC(=O)N(c2ccc(Cl)cc2)C1)c1cc2ccccc2o1` (stereo not given), the survival was 52% (active).
For `COC(=O)c1c(NC(=O)COc2ccc(Cl)cc2C)sc2c1CCCCC2`, the survival was 68% (inactive).
`Cc1ccccc1CNC(=O)c1cnc2sc(N3CCOCC3)nn2c1=O` was tested, and the survival was 68% (inactive).
For `Cc1ccccc1Nc1c(-c2ccsc2)nc2c(C)cccn12`, the survival was 8% (active).
In the case of `c1ccc(Oc2ccc(N=NN3CCCCC3)cc2)cc1`, the survival is reported as 74% (inactive).
With `Cc1ccc(NC(=O)CSc2nc3c(c(=O)[nH]2)CN(Cc2ccccc2)CC3)cc1Cl` the survival was 70% (inactive).
`CCC(=O)N1c2ccccc2CC1C(=O)NCCc1ccccc1C` (stereo not given) was tested, and the survival was 71% (inactive).
`CC1=C(C(=O)OC2CCCCCC2)C(c2ccc(Cl)cc2Cl)CC(=O)N1` (stereo not given) was tested, and the survival was 81% (inactive).
For `COc1cccc(NC(=O)/C(C#N)=C\c2cn(Cc3ccc(Cl)cc3)c3ccccc23)c1`, the survival was 77% (inactive).
For `CCCN(C(=O)c1cc2c(s1)-c1ccccc1OC2)c1ccc(C(C)C)cc1`, the survival was -3% (active).
In the case of `C=CCc1ccccc1OCCn1c(C2CC(=O)N(Cc3ccc(F)cc3)C2)nc2ccccc21` (stereo not given), the survival is reported as 0% (active).
In the case of `CC(C)(C)C1CCc2c(sc(NC(=O)CCC(=O)O)c2C(=O)Nc2ccccc2C(F)(F)F)C1` (stereo not given), the survival is reported as -6% (active).
In the case of `O=C(CCNS(=O)(=O)c1cccc2nsnc12)Nc1ccc(F)cc1`, the survival is reported as 56% (inactive).
`C=CCc1cccc2cc(NC(C)=O)c(=O)oc12` was tested, and the survival was 76% (inactive).
`COc1ccc(-n2nc3ccc(NC(=O)c4c(OC)cccc4OC)cc3n2)cc1` was tested, and the survival was 135% (inactive).
In the case of `Cc1ccc(N2CCN(S(=O)(=O)c3ccc(F)c(C(=O)Nc4ccc(Cl)cc4Cl)c3)CC2C)cc1` (stereo not given), the survival is reported as -4% (active).
For `COc1cccc(N2CCN(C(=O)CN3CCSc4ccccc43)CC2)c1`, the survival was 83% (inactive).
With `COC(=O)c1sc2cccc(F)c2c1S(=O)(=O)Nc1ccc(C)cc1Cl` the survival was 91% (inactive).
For `Cc1ccc(S(=O)(=O)c2nc(-c3ccco3)oc2SC(C)C)cc1`, the survival was 47% (inactive).
`Cc1ccc(C(=O)n2nc(C)c(S(=O)(=O)N3CCCCCC3)c2C)cc1` was tested, and the survival was 91% (inactive).
With `CCOC(=O)C1(C)C=C(Nc2cccc(C(=O)O)c2)C(=O)N1c1ccccc1` (stereo not given) the survival was 73% (inactive).
`CCOC(=O)c1ccc(Nc2c(-c3cccc(O)c3)nc3nc[nH]n23)cc1` was tested, and the survival was 46% (active).
For `Cc1cccc(-n2cc(-c3ccccc3)c3c(NC(C)C)ncnc32)c1`, the survival was 107% (inactive).
With `COc1ccc(Nc2nnc(-c3cc4cc(Cl)ccc4oc3=O)s2)cc1` the survival was 81% (inactive).
With `Cc1ccc2c(=O)cc(C(=O)Nc3ccc(S(=O)(=O)N4CCC(C)CC4)cc3)oc2c1C` the survival was 60% (inactive).
In the case of `Cn1cc(C(=O)O)c(=O)c2ccccc21`, the survival is reported as 80% (inactive).
In the case of `CCOC(=O)c1c(NC(=O)c2cc(-c3ccc(Cl)cc3)on2)sc(C)c1C`, the survival is reported as 68% (inactive).
For `COc1ccc(NC(=O)[C@@H](c2ccccc2)N2Cc3ccccc3C2=O)cc1OC`, the survival was 62% (inactive).
With `Cc1cc(C)cc(NC(=O)c2cccc(C(=O)Nc3cc(C)cc(C)c3)c2)c1` the survival was 129% (inactive).
For `COc1cccc(OCc2nc3ccccc3n2Cc2ccccc2C)c1`, the survival was 75% (inactive).
For `COc1ccc(-n2ncc(C(=O)NCCN3CCOCC3)c2C2CCN(C(=O)OC(C)(C)C)CC2)cc1`, the survival was 119% (inactive).
`Cc1nc2nc(SCC(=O)NCCc3ccccc3)nn2c(C)c1Cc1c(F)cccc1Cl` was tested, and the survival was 37% (active).
`COc1ccc(NC(=O)c2ccco2)cc1NC(=O)COc1cc(C)cc(C)c1` was tested, and the survival was 121% (inactive).
For `Cc1ccccc1-c1nnc(CN2CCN(c3ccccn3)CC2)o1`, the survival was 120% (inactive).
`Fc1ccc(Cc2cn3cc(-c4ccccc4)nc3s2)cc1` was tested, and the survival was 51% (active).
For `CC(C)COc1ccc(C(=O)NCC2OCCc3ccccc32)cc1` (stereo not given), the survival was 51% (inactive).
With `Cc1cc(C)n(-c2nc3cc(Cl)ccc3nc2Nc2ccc(C)c(F)c2)n1` the survival was 91% (inactive).
`CCOC(=O)Cn1cnc2onc(-c3ccc(F)cc3)c2c1=O` was tested, and the survival was 141% (inactive).
`COC(=O)CN(C#N)c1nc(C)cc(C)n1` was tested, and the survival was 94% (inactive).
In the case of `O=C(COc1ccc(S(=O)(=O)N2CCCC2)cc1)N1CCCC1`, the survival is reported as 91% (inactive).
For `COc1ccc(-n2nc(C(=O)Nc3ccc(C(C)=O)cc3)nc2-c2ccccc2)cc1`, the survival was 49% (active).
`CCOc1ccc(-c2cn3c(n2)sc2cc(C(=O)NCCCc4ccccc4)ccc23)cc1` was tested, and the survival was 72% (inactive).
In the case of `CCOc1ccc(C(=O)Nc2nnc(S(=O)(=O)N(CC)c3ccccc3C)s2)cc1`, the survival is reported as 44% (active).
In the case of `CCN1c2ccccc2-c2nc(SCC(=O)Nc3cc(F)ccc3F)ncc2S1(=O)=O`, the survival is reported as 118% (inactive).
In the case of `COC(=O)c1cc2oc3ccccc3c2n1Cc1nc(-c2ccc(Cl)cc2)oc1C`, the survival is reported as 91% (inactive).
For `CCCCOc1ccc(C(=O)NCCc2csc3nc(-c4ccccc4F)nn23)cc1`, the survival was 84% (inactive).
With `COc1ccc(NC(=O)Cn2nnc3sc4c(c3c2=O)CCCC4)cc1` the survival was 61% (inactive).
For `CCC1=Nc2cc(C(=O)NC3CCC(C)CC3)ccc2Sc2ccc(C)cc21` (stereo not given), the survival was 39% (active).
In the case of `CCCNC(=O)N1[C@H](c2cccs2)[C@@H](C)C(=O)[C@@H](C)[C@@H]1c1cccs1`, the survival is reported as 107% (inactive).
In the case of `CC1CCc2onc(C(=O)N3CCN(c4cccc(Cl)c4)CC3)c2C1` (stereo not given), the survival is reported as 69% (inactive).
